CHX counter – counter-screen hit for Shiga toxin inhibitors, cycloheximide. cell reporter, cycloheximide protein synthesis inhibition counterscreen. max response, %. actives 12% (n = 300,000). AID 2314; in the data active means max response mostly above about 13%, no sharp cut-off; inactive means mostly below about 14%; further: read at 38.3 µM for the half of the compounds with a filed dose; 0% is about no effect
Shiga toxin inh – inhibitors of Shiga toxin in Vero cells. actives 9.2% (n = 290,000). Vero cells, Shiga toxin protein synthesis inhibition reporter. inhibition, % at 38.7 µM; in the data active means inhibition mostly above about 28%, no sharp cut-off; inactive means mostly below about 43%; further: 0% is about no effect
AmpC no deterg – inhibitors of E. coli AmpC beta-lactamase without detergent; AID 485341; Potency, µM (series often up to 57.1 µM), for the others: at the highest dose activity change, negative = inhibition, usual class: inhibitors; P00811; AmpC nitrocefin hydrolysis, absorbance 480 nm, 0.0001% Triton; actives 0.52% (n = 330,000);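 further: potency means the concentration at half of the fitted maximal effect; plate controls were no compound for no effect and no enzyme for full effect; nearly all actives have a fitted effect of over 20% in size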
Target sequence (P00811 whole entry, looked up): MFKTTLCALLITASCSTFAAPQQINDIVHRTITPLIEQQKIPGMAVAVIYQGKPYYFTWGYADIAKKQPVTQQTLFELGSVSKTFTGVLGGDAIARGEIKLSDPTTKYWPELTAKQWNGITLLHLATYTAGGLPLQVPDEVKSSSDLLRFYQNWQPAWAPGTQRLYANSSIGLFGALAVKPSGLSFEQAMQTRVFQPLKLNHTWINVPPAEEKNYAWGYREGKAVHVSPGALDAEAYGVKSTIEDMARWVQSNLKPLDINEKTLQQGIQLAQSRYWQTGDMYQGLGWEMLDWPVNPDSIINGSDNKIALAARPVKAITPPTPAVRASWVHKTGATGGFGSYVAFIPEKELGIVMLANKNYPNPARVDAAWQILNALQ
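AmpC (5.3 nM in the dispensed reagent) in 20 mM phosphate pH 7.0 with 0.01% (detergent screen) or 0.0001% Triton X-100 was preincubated with compounds for 15 min at room temperature. Nitrocefin was then added from an 800 uM solution, and hydrolysis was followed at 480 nm.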
AmpC detergent – inhibitors of E. coli AmpC beta-lactamase with detergent; P00811; AmpC hydrolysis of nitrocefin, absorbance 480 nm, 0.01% Triton; Potency, µM (highest dose often 114 µM), for the others: top-dose activity change, negative = inhibition, actives largely listed as inhibitors; actives 0.041% (n = 370,000); AID 485294;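 further: potency means the concentration at half of the fitted maximal effect; 0% = no-compound wells and -100% = no-enzyme wells; nearly all actives have a fitted effect of over 25% in size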
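AmpC (5.3 nM in the dispensed reagent) in 20 mM phosphate pH 7.0 with 0.01% (detergent screen) or 0.0001% Triton X-100 was preincubated with compounds for 15 min at room temperature. Nitrocefin was then added from an 800 uM solution, and hydrolysis was followed at 480 nm.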
NS1 inh – inhibitors of influenza NS1 protein function | actives 0.4% (n = 270,000) | Potency, µM (top dose mostly 46.1 µM), for inactives: top-dose activity, positive = more growth; calls by dose curve; further: potency means the concentration at half of the fitted maximal effect; actives are rising curves; nearly all actives have a fitted effect of over 50% in size
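In this qHTS, NS1 from influenza A is expressed in budding yeast, where it slows growth. Cells are switched from glucose to 2% galactose medium (pH 6.0, -URA), treated with compound, and growth recovery is read at OD600.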
* = called active by the depositor; i = inactive; ? = inconclusive; . = not tested or not shown; + = active, no number. The entries come from a sample that favours hits as a whole. Unless noted, the call rests on the fitted dose curve; in most records, active means well fitted curve in the direction sought with a large enough effect; inconclusive means small, poorly fitted or top-dose-only effect, or another doubt; inactive means no such curve, though single readings can be large; an effect the other way counts as inactive or inconclusive.

SMILES	CHX counter	Shiga toxin inh	AmpC no deterg	AmpC detergent	NS1 inh
CC(C)(Oc1ccc(Cl)cc1)C(=O)NCC(c1ccco1)N1CCCCC1 (stereo not drawn)	.	.	70%	?	.
Cc1ccc(OCC(O)CN2CCOCC2)c(C)c1 (stereo not drawn)	31*	.	58%	1%	20%
COc1ccccc1C(=O)Nc1nc(-c2ccccc2)ns1	.	.	.	21%	.
CCN(CC)S(=O)(=O)c1ccc(OC)c(NC(=O)Cc2cccs2)c1	32*	-11	-48%	4%	-1%
CCC1CN(C(=O)N2CCC(C(=O)NCc3ccccc3F)CC2)c2ccccc2O1 (stereo not drawn)	.	.	.	12%	.
CCN1CCN(c2cc(C)c3cc(NC(=O)/C=C/c4cccc(Cl)c4)ccc3n2)CC1	.	.	.	10%	.
CC1=Nc2ccccc2/C1=C\c1nc(-c2ccccc2)oc1O	0	-7	4%	?	5%
CCOC(=O)C1CCN(c2ncnc3c2cnn3-c2ccccc2)CC1	18*	37	57%	?	-14%
COc1ccc(/C=N\NC(=O)c2cccc([N+](=O)[O-])c2)cc1Cn1cc([N+](=O)[O-])cn1	9	18	-29%	-1%	2%
CCOC(=O)c1cc(-c2ccc(C)cc2)n(CC(=O)Nc2cc(C)ccc2C)c1C	.	.	.	19%	.
CC(=O)Oc1ccc(C(=O)[C@H]2[C@H]3C(=O)N(c4ccc(C)cc4C)C(=O)[C@H]3[C@@H]3C=CC=NN32)cc1	-2	10	96%	-9%	11%
Cc1ccsc1C(=O)Nc1ccc2c(c1)OCCO2	29*	27*	-19%	4%	5%
CCn1c(=S)sc2c(=O)n(CC(=O)Nc3ccccc3)c(C)nc21	-1	-5	-26%	?	-1%
COc1ccc(Cl)cc1NC(=O)Cn1ccn(Cc2ccc(C)cc2)c(=O)c1=O	.	.	.	0%	.
O=C(CCc1ccccc1)c1c(O)cc(O)cc1O	+	6	18µM*	4%	2%
CC(C)(O)C#Cc1ccc(C(=O)NCc2ccccc2F)cc1	9	29	-22%	?	-12%
COc1ccc(CCCC(=O)Nc2ccccc2F)cc1	21*	109*	-14%	-6%	-6%
CC(C)Oc1ccc(C(=O)N(Cc2ccc(N(C)C)cc2)Cc2ccco2)cc1	.	.	.	18%	.
Cc1cccc(CS(=O)(=O)c2ncc(Cl)c(C(=O)NCc3ccccc3)n2)c1	24*	38*	-28%	0%	-3%
O=C(/C=C/c1ccc(OC2CSC2)cc1)c1ccc(Cl)cc1	-6	-3	-9%	-3%	8%
CCC(C)C(=O)Nc1nc(-c2ccc3c(c2)NC(=O)CO3)cs1 (stereo not drawn)	7	39	-31%	0%	7%
COc1ccc2c(c1)OC(=O)CC2c1ccccc1C (stereo not drawn)	1	i	.	.	.
O=C(/C=C/c1ccco1)N1CCC(Cc2ccccc2)CC1	26*	84*	1%	-2%	.
Cc1ccccc1NC(=O)CN(C)S(=O)(=O)c1cccc2nsnc12	.	.	.	-3%	.
COc1ccc(/C=N/N2CCN(C)CC2)cc1O	0	4	-16%	-7%	8%
SMILES	CHX counter	Shiga toxin inh	AmpC no deterg	AmpC detergent	NS1 inh
O=C(N/N=C/c1ccc([N+](=O)[O-])o1)c1cn(-c2ccccc2)nc1-c1ccc(Cl)cc1	-2	-12	?	1%	3%
COc1ccccc1NC(=O)N(Cc1ccccc1)c1ccccn1	10	32*	-28%	5%	1%
Cc1ccc(CNc2ccc3c(c2)ncn3C(C)(C)C)cc1	40*	133*	24%	-5%	.
O=C(NN=C1CCCCCCCCCCC1)c1cccnc1	-2	-3	-5%	?	.
COc1ccc(NC(=O)CSc2nc3cc(OC)c(OC)cc3c3nc(-c4ccccc4)nn23)cc1Cl	.	.	.	6%	.
N#Cc1ccc2c(c1)C[C@]1(c3ccsc3)Oc3c(c(=O)oc4ccc(F)cc34)C2O1	-4	i	?	?	15%
O=c1c2ccccc2nc2ccc(NCc3ccco3)nn12	51*	56*	-18%	-1%	-4%
NS(=O)(=O)c1ccc(NC(=S)N2CCc3ccccc32)cc1	3	-17	-25%	2%	15%
COc1ccc2c(Cl)c(C(=O)NC3CCS(=O)(=O)C3)sc2c1 (stereo not drawn)	20*	36*	-6%	-6%	-10%
O=C(NC(=S)N(Cc1ccccc1)Cc1ccccc1)C1CCCCC1	8	-12	-34%	-8%	?
Cc1ccc(C(=O)OC(C)C(=O)c2cc(C)c(C)cc2C)o1 (stereo not drawn)	20*	27	8%	-6%	-8%
C/C(N=NC(=[SH+])SCc1ccccc1)=C1\C=CC=CN1.[Cl][Cu]	.	.	.	.	2%
O=C(CSc1nnc(Nc2ccccc2)s1)NC1CC1	.	.	-15%	-22%	.
O=C(Nc1ccc(F)cc1)c1ccc2[nH]c(=O)c(=O)[nH]c2c1	1	6	-15%	?	10%
CN1C(=O)C2(c3ccccc31)c1c(oc3ccccc3c1=O)C(=O)N2CCCO (stereo not drawn)	1	6	0%	-5%	3%
O=C(NCc1ccccc1)C(=O)Nc1c2c(nn1-c1ccccc1)CSC2	.	.	.	1%	.
COc1ccc(Cl)cc1Nc1ccc2cc(S(=O)(=O)N3CCCCC3)ccc2n1	.	.	.	5%	.
O=C1/C(=C\c2ccccc2)CCc2c1[nH]c1ccccc21	42*	52*	-25%	1%	7%
O=C(OCC(=O)N1CCOCC1)c1ccccc1O	29*	72*	-5%	?	19%
O=C(CN(C(=O)Cn1nnc(-c2cccs2)n1)c1ccc2c(c1)OCCO2)NCC1CCCO1 (stereo not drawn)	-2	-6	31%	-2%	-7%
Cc1cc(C(=O)Nc2ccncc2)ccc1[N+](=O)[O-]	26*	43	-10%	-21%	-5%
CCCC1=C/C(=C/c2ccc(-c3ccccc3OC)o2)C(=O)O1	2	58	32µM*	?	-4%
Cc1ccc(/C=N/NC(=O)c2nn(C)cc2Cl)cc1	34*	47*	-23%	-15%	-8%

High-throughput results deposited in PubChem by National Center for Advancing Translational Sciences (NCATS).
